# This is a sample that favours compounds with a hit; in the whole collection about 4.7% have one here.
# D1 PAM – human D1 dopamine receptor positive modulation. HEK293 TREx D1 cells, calcium flux, dopamine EC20 potentiation. potentiation, % at 10 µM. 360,000 tested, 0.036% active; in the data active means potentiation above about 30%
# Target sequence (P21728 whole entry, looked up): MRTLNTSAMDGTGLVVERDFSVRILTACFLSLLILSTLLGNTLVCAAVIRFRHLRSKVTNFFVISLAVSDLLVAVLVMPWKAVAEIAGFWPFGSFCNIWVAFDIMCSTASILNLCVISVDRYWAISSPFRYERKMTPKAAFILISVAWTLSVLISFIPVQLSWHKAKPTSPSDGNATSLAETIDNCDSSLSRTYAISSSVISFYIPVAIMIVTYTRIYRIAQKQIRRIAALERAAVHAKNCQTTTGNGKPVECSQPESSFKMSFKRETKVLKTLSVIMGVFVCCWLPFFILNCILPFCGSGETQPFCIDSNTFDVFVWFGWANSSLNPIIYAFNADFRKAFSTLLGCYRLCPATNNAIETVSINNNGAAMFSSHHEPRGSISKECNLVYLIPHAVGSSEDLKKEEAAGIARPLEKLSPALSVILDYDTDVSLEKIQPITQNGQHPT
# D1 agonist – agonists of human D1 dopamine receptor; 360,000 tested, 1% active; P21728; HEK293 T-REx D1 cells, calcium flux, agonist mode; activation, % at 2 µM
#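 Agonism was scored from calcium flux recorded over 180 s (1 read/s) after pintool compound addition, following a 10-cycle baseline. Cells were inducible force-coupled HEK293 TREx D1, plated overnight at 30 C and loaded with no-wash calcium dye.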
# D1 antag – blocks dopamine activation of the human D1 receptor | HEK293 TREx D1 cells, calcium flux, dopamine EC80; hits give low values | activity change, negative = inhibition, % at 10 µM | 360,000 tested, 3.2% active; in the data active means activity change below about -30%
#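 Antagonism measured as reduced calcium response to an EC80 dopamine addition following 180 s compound pre-read; cells were inducible HEK293 Trex D1 plated overnight at 30 C, read kinetically at 1 cycle/sec.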
# TRHR PAM – allosterically enhances the human TRH receptor; TRHR cells, fluo-8 calcium fluorescence, EC20 TRH enhancement; 360,000 tested, 0.66% active; enhancement, % at 2 µM; P34981; in the data active means enhancement above about 30%
#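 Enhancer read-out: after compound pinning and an initial kinetic agonist-mode read, an EC20 of TRH (10 nM final) was injected and fluo-8 calcium signal (Ex 480/Em 530) followed at 1 s/cycle for 100 cycles in TRHR-expressing cells.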
# TRHR ag – TRH receptor (human) agonism; P34981; TRHR cells, calcium flux fluo-8, FDSS agonist mode; activation, % at 2 µM; 360,000 tested, 0.18% active; AID 493084
#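 Fluo-8-loaded TRHR cells; 10 s baseline, compound added, kinetic Ca2+ fluorescence read 1/s, agonist mode.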
# Numbers stand for hits; 0 = inactive; - = no result given. Unless noted, no stated cut-off is given here; in the data, active means activation above about 30%; inactive means the rest.
SMILES,D1 PAM,D1 agonist,D1 antag,TRHR PAM,TRHR ag
Cc1nnc(SCc2cc([N+](=O)[O-])cc3c2OCOC3)n(N)c1=O,0,0,-42,0,0
COc1ccc(-c2cc(C(F)F)n3ncc(C(=O)Nc4c(C)n(C)n(-c5ccccc5)c4=O)c3n2)cc1,0,0,0,0,0
CCc1ccc(NC(=O)CSc2ccc(-c3cccs3)nn2)cc1,0,0,0,0,0
Cc1cc(C)nc(-n2cc(C(=O)c3cc(F)ccc3O)cn2)n1,0,0,0,0,0
CCOc1ccc(CN2CCN(c3ncnc4sc5c(c34)CC(C)CC5)CC2)cc1 (configuration not stated),0,0,-33.3,0,0
O=C(CSc1nc2ccccc2c(=O)n1-c1ccccc1F)NC1CCS(=O)(=O)C1 (configuration not stated),0,0,0,0,0
O=C(NNC(=S)NC(=O)c1ccc(Br)cc1)c1cccc([N+](=O)[O-])c1,0,32,0,0,0
CCOC(=O)Cc1nnc(NC(=O)CSc2ccc(Cl)cc2)s1,0,0,-32,0,0
S=C(NCc1ccco1)N1CCN(c2nc(-c3ccccc3)cs2)CC1,0,0,0,30,0
O=C(CNC(=O)c1ccc(Cl)cc1Cl)OCC(=O)N1CCCC1=O,0,0,0,0,0
Cc1nc(SCC(=O)N(CC(C)C)C2CCS(=O)(=O)C2)c2c(C)c(C)sc2n1 (configuration not stated),0,0,0,0,0
COc1ccc(Nc2nc(-c3sc(C)nc3C)cs2)c(OC)c1,0,0,-43,0,0
COCCNC(=O)C1CCN(Cc2cccc(OCc3ccccc3)c2)CC1,0,0,0,0,0
COc1ccccc1NC(=O)C1=C(C)Nc2c(C(=O)Nc3ccc(C)cc3)cnn2C1c1cccc(OC)c1OC (configuration not stated),0,0,0,0,0
Oc1ccc(C23CC4CC(CC(C4)C2)C3)cc1O,0,0,0,0,0
O=C(CCC(=O)OCc1ccc(C(=O)Oc2ccc(Cl)cc2)cc1)Nc1ccccc1,0,0,0,0,0
COC1=C/C(=C/c2c(N)n3cc(C)sc3nc2=O)C=CC1=O,0,30.3,0,0,0
Cc1ccc(S(=O)(=O)N2CCOCC2)cc1NC(=O)COC(=O)CCC(=O)c1ccc(F)cc1,0,0,-31,0,0
CCOc1ccc(/C=C/C(=O)OCC(=O)NCCc2ccc(OCC)c(OCC)c2)cc1OC,0,0,0,0,0
CCCN1C(=O)c2oc3cc(C)cc(C)c3c(=O)c2C1c1ccc(F)cc1 (configuration not stated),0,0,0,0,0
O=S(=O)(c1ccccc1)N1CCCN(S(=O)(=O)c2ccccc2)CC1,0,0,-45,0,0
COc1cc(NS(C)(=O)=O)ccc1Nc1c2ccccc2nc2ccccc12,0,0,-49,0,0
O=C(Nc1nc2n(n1)C(c1ccc(F)cc1)C=C(c1ccccc1)N2)c1ccco1 (configuration not stated),0,0,0,0,0
CC(=O)N1CCc2cc(S(=O)(=O)N3CCN(S(=O)(=O)c4c(F)cccc4F)CC3)ccc21,0,0,0,0,0
OC(COc1ccc(Br)cc1)CN1CCC(Cc2ccccc2)CC1 (configuration not stated),0,0,-43,0,0
SMILES,D1 PAM,D1 agonist,D1 antag,TRHR PAM,TRHR ag
CN(C)CCCN(C(=O)COc1ccccc1)c1nc2cc3c(cc2s1)OCO3,0,36.1,0,0,0
CCOCCCNC(=O)C1CCN(Cc2cccc(OCc3ccccc3)c2)CC1,0,0,-31,0,0
CCOc1ccc(-n2c(=O)c3c4c(sc3n(CC(=O)Nc3cccc(C(F)(F)F)c3)c2=O)CCCCC4)cc1,0,0,0,0,0
CCNc1nc(SCC(N)=O)nc2sc3c(c12)CCN(C)C3,0,33.3,0,0,0
CC(C)c1ccc(O)c(NC(=S)NC(=O)c2ccc3c(c2)OCO3)c1,0,0,-66,0,0
CCc1ccccc1Oc1ccc(S(=O)(=O)N2CCN(C)CC2)cn1,0,0,0,40,0
Cc1ccc(C)c(NC(=O)Cn2c(=O)n(CCC(C)C)c(=O)c3cccnc32)c1,0,0,-43,0,0
Cc1cc(Cl)ccc1OCCSc1nnc(-c2cccs2)o1,0,0,0,0,0
COC(=O)c1ccc(Cl)c(-c2ccc(/C=N/NC(=O)Nc3ccccc3)o2)c1,0,0,0,31,0
CCCN(CCC)S(=O)(=O)c1ccc(C(=O)OCCN2C(=O)c3cccc4c(N5CCOCC5)ccc(c34)C2=O)cc1,0,113,0,0,0
Cc1ccc(NC(=O)c2c(C)oc3ccc(O)c(CN4CCCCCC4)c23)cc1,0,0,0,0,0
COc1ccc(C2CC3(CC(C)(C)NC(SC)=N3)Oc3cc(O)cc(C)c32)cc1 (configuration not stated),0,263,0,0,0
COc1ccc(C(=O)N(Cc2ccco2)Cc2cccs2)cc1,0,0,0,0,0
O=S(=O)(NNC(=S)NCC1CCCO1)c1cc(Cl)ccc1Cl (configuration not stated),0,0,-38.9,0,0
COc1ccc(NC(=S)N2CCCC2c2ccc(OC)c(OC)c2)cc1 (configuration not stated),0,0,0,0,0
CCc1ccc(OCC(O)CN2CCN(c3ccc(OC)cc3)CC2)cc1 (configuration not stated),0,30,-40,0,0
COCCNC(=O)C1CCN(S(=O)(=O)c2ccc3c(c2)CCCN3C(C)=O)CC1,0,0,0,0,0
CCOc1ccccc1NC(=O)c1ccc(S(=O)(=O)N2CCCCC2)cc1,0,0,0,32.1,0
Cc1c(NC(=O)c2ccc(Cl)cc2)cc(C(C)C)c(O)c1S(=O)(=O)c1ccccc1,0,0,0,0,0
Cc1nc2cccnc2n1C1CCN(S(=O)(=O)N(C)C)CC1,0,0,-37,0,0
O=C(NCCS(=O)(=O)c1ccc(Br)cc1)c1ccccc1,0,0,0,0,0
COc1ccc(CNCc2ccncc2)c(OC)c1,0,0,0,0,0
CCC1CCCCN1C(=S)Nc1cccc(S(=O)(=O)N(C)C)c1 (configuration not stated),0,0,0,0,0
O=C(Nc1ccc(F)cc1)Nc1cc(OCC(F)(F)F)cc(OCC(F)(F)F)c1,0,0,0,0,0
COc1ccc(OC)c(-c2noc(N3CCN(c4ccc(Cl)cc4)CC3)n2)c1,0,0,0,0,0
